# Sampled rows, rich in hits. Any-hit rate of the full collection: about 4.3%.
# NR3A LBD binder: binders of NR3A ligand-binding domain, primary screen, biophysical, differential scanning fluorimetry, uHTS. Glutamate receptor ionotropic, NMDA 3A (GRIN3A) ligand-binding domain. NR3A LBD differential scanning fluorimetry, Tm shift; 0% = protein alone, 100% = glycine-bound protein. Tm shift relative to glycine control, % at 25 µM. actives 2.5% (n = 340,000);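 active means melting temperature shift of at least 10% of the positive control shift, at one fixed dose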
# FAS TE block: FAS thioesterase domain inhibitors, primary screen, biochemical, fluorescence intensity, uHTS. Fatty acid synthase (Homo sapiens), P49327. recombinant FAS-TE, OMFH fluorogenic substrate, fluorescence endpoint. inhibition, % at 15 µM. actives 0.67% (n = 360,000);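 active means compounds whose normalised, plate-corrected inhibition of enzyme fluorescence in the single-dose primary screen is 50% or more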;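 further: 0% = DMSO with enzyme and 100% = substrate without enzyme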
# ADAM10 inh: human ADAM10 inhibitors, primary screen, biochemical, QFRET, HTS | Disintegrin and metalloproteinase domain-containing protein 10 (Homo sapiens), O14672 | recombinant ADAM10, EDANS/DABCYL FRET peptide cleavage, 3 h | inhibition, % at 7 µM | actives 0.62% (n = 370,000) | AID 720582, 2013;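 active means inhibition above a per-campaign cutoff equal to the mean of compounds falling between control-based bounds plus 3 SD, cut at about 20% in these data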;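 further: 0% = DMSO wells while the 100% control is not disclosed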
# sPLA2-III inh: human group III sPLA2 inhibitors, primary screen, biochemical, QFRET, BODIPY PC-A2 liposome substrate | Group 3 secretory phospholipase A2 (Homo sapiens), Q9NZ20 | QFRET BODIPY PC-A2 liposome hydrolysis, fluorescence | inhibition, % at 12.2 µM | actives 0.56% (n = 370,000);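 active means inhibition above mean plus 3 SD of compounds lying within the high and low control bounds, cut at about 19% in these data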;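 further: 0% = median of test compound wells and 100% = no enzyme DMSO wells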
# ADAM17 inh: ADAM17 inhibitors, primary screen, biochemical, QFRET. AID 720648, 2013. inhibition, % at 6.95 µM. recombinant ADAM17, EDANS/DABCYL FRET peptide cleavage. actives 0.83% (n = 370,000);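 active means inhibition above the mean of compounds lying between control limits plus 3 SD, set per campaign, cut at about 8.5% in these data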;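 further: 0% = DMSO-only wells as the low control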
# Target sequence (P78536 215-824 limits assumed): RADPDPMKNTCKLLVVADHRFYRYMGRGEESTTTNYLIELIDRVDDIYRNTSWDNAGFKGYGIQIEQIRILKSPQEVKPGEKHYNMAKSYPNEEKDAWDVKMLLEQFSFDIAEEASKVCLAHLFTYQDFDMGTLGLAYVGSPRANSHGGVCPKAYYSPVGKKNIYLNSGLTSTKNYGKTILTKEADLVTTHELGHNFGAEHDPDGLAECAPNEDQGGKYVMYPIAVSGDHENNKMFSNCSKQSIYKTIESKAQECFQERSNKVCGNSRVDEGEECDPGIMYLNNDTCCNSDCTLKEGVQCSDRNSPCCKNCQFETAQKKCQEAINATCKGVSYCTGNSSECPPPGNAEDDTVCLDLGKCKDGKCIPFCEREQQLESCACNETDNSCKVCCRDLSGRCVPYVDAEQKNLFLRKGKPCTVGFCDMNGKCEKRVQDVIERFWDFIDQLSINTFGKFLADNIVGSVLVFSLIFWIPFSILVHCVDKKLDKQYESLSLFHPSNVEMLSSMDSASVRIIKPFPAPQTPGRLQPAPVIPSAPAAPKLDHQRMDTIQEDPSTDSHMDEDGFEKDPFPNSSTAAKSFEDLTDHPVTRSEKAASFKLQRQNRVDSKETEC
# sPLA2 confirm: human group III sPLA2 inhibitors, confirmation, biochemical, QFRET, triplicate; recombinant hGIII-sPLA2, BODIPY PC-A2 QFRET fluorescence; shares compounds with sPLA2-III inh; inhibition, % at 12.2 µM; actives 34% (n = 2,000);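 active means mean inhibition across triplicates above the hit cutoff set in the earlier primary screen, cut at about 19% in these data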;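 further: 0% = enzyme with DMSO and 100% = DMSO wells lacking enzyme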
# 535nm interf: 535nm fluorescence optical interference, confirmation, artefact control for HGIII-sPLA2 inhibitor project, biochemical, QFRET; shares compounds with sPLA2-III inh; BODIPY FL product fluorescence interference; inhibition, % at 12.2 µM; actives 8.5% (n = 2,000);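 active means average inhibition above the solvent-only control mean plus 3 SD, cut at about 6% in these data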;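 further: 0% = DMSO with substrate plus product and 100% = DMSO with substrate alone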
# BODIPY interf DR: 535nm fluorescence optical interference, dose response, artefact control for HGIII-sPLA2 inhibitor project, biochemical, QFRET | shares compounds with sPLA2-III inh | BODIPY FL product fluorescence interference, cell-free | IC50, µM | 240 tested, under 10 active | AID 743455, 2014;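 active means IC50 at or below 10 µM; inactive means IC50 above 10 µM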
# The depositor's hits bear a star; / = not tested or not shown.
SMILES,NR3A LBD binder,FAS TE block,ADAM10 inh,sPLA2-III inh,ADAM17 inh,sPLA2 confirm,535nm interf,others
Cc1ccc(Oc2ccc(Cl)cc2N)cc1,-2,13,2,2,2,/,/,
C/C(N)=C(/C#N)C(=O)COc1ncnc2ccccc12,0,-7,-4,-2,-5,/,/,
Cc1ccc(S(=O)(=O)Nc2ccc(N(C)S(=O)(=O)c3ccc(C)cc3)cc2)cc1,-6,41,19,-26,5,/,/,
C/C(N)=C(/C#N)C(=O)CSc1nnc(SCc2ccc(Cl)cc2)s1,1,26,-3,-44,-3,/,/,
CCCC[C@@H](CNC)NC[C@H](NCCCCC1CCCCC1)C(C)C,1,-3,8,29*,-4,-5,-28,
COCCn1c(C)cc(/C=N/NC(=O)c2cc3ccccc3cc2O)c1C,4,1,/,/,/,/,/,
CCN(CC)CCN1CCn2c3c(c4cc(C)ccc42)CCCC31 (configuration not stated),5,-3,-473,23*,-148,10,-20,
CCCCCCCCN1C(=O)[C@@H](CC(=O)NCC23CC4CC(CC(C4)C2)C3)C[C@@]2(C(=O)OC)C1=C[C@H](C(C)(C)C)O[C@@H]2C,/,/,-11,21*,-3,-17,-16,
NCCOc1ccc(C23CC4CC(CC(C4)C2)C3)cc1,-1,-56,-12,31*,0,14,-29,
OCCNC(=S)NCCc1ccccc1,-2,-14,-4,20*,0,4,-1,
Cc1ccc(C)c(N2CCN(S(=O)(=O)c3c(C)noc3/C=C/N(C)C)CC2)c1,-5,27,8,23*,-1,29*,-8,BODIPY interf DR=>122
CCOC(=O)c1sc(NC(=S)NC(=O)C2CC2)cc1C,4,-5,-1,21*,-4,7,-3,
COc1ccc2cc3cc(C(=O)Nc4cc(OC)c(OC)c(OC)c4)oc3nc2c1,0,2,-24,-10,-10,/,/,
Cc1ccc(NC(=O)COC(=O)c2cc(Cl)ccc2[N+](=O)[O-])c(C)c1,6,16,-15,20*,-4,2,-6,
CCOc1ccc(/C=C2\NC(=S)NC2=O)cc1,0,-2,0,24*,-3,23*,-4,
Cc1cccc(-c2cccc3c4c([nH]c23)[C@@H]2C[C@H](N(C)C(=O)c3cccc(Cl)c3)[C@H]([C@H](C)O)CN2CC4)c1,/,/,-19,10,-7,/,/,
CN1C(=O)c2cc(NC(=O)Nc3ccccc3)ccc2OC[C@H]2O[C@@H](CC(=O)NC3CCC3)CC[C@@H]21,/,/,6,-19,-8,/,/,
COC(=O)c1cc(-c2cccc(C(C)C)c2)c(=O)n2c1CCC2,/,/,-16,2,-5,/,/,
O=C(NNC(=O)C1CCN(S(=O)(=O)c2c(Cl)cccc2Cl)CC1)c1ccccc1O,-13,10,-90,25*,-23,14,-3,
CC(COc1ccc(C(F)(F)F)cc1)CN1CCC(C(O)(c2ccccc2)c2ccccc2)CC1 (configuration not stated),/,/,8,-13,4,/,/,
CCCCSc1nc2c(c(=O)[nH]1)CCC2,-1,-6,-5,20*,-5,0,-3,
CC[C@@]12C(=O)N(c3cccc(C)c3)C(=O)N1[C@H](c1ccc(Br)cc1)[C@@H]1C(=O)N(C(C)(C)C)C(=O)[C@@H]12,-12,24,14,-32,2,/,/,
COc1ccc(-c2c(C(=O)c3ccccc3)[nH]c(N)c2C(=O)NCCc2c[nH]c3ccccc23)cc1,/,/,-10,-37,0,/,/,
COc1ccc(NC(=O)Nc2cnccn2)cc1,-8,-6,-29,22*,-8,2,-4,
O=C(O)c1ccccc1C(=O)Nc1ccc(Nc2ccc([N+](=O)[O-])cc2[N+](=O)[O-])cc1,10*,3,14,22*,2,18,-2,
SMILES,NR3A LBD binder,FAS TE block,ADAM10 inh,sPLA2-III inh,ADAM17 inh,sPLA2 confirm,535nm interf,others
COc1ccc(NC(=O)Nc2ccccc2OC)cc1,-6,-5,1,-3,-2,/,/,
COc1c2occc2c(OC)c2c(=O)cc(C(F)(F)C(F)(F)F)oc12,1,-4,0,-4,-1,/,/,
S=C1NC2(CCCCC2)Cc2ccccc21,-4,4,-8,21*,1,14,-2,
COC(=O)C1=C(C)NC2=C(C(=O)CC(C)(C)C2)C1c1cnn(C)c1C (configuration not stated),-7,-15,-495,21*,-128,1,-3,
Cc1ccc(C(=O)NNC(=O)c2ccc(S(=O)(=O)N3CCCCC3)cc2)cc1,0,-1,-7,-24,-2,/,/,
CCN(CC)c1ccc(/C=N/NC(=O)c2nnn(-c3nonc3N)c2C(C)C)c(O)c1,19*,21,5,24*,1,46*,7.6*,
CCOC(=O)[C@@]12CCCC=C1N(CCc1ccc(Cl)cc1)C(=O)[C@H]2CC(=O)NCc1cccc(C(F)(F)F)c1,/,/,8,-18,7,/,/,
Cc1ccccc1Nc1ccc(S(=O)(=O)N2CCOCC2)cc1[N+](=O)[O-],0,10,4,20*,-3,7,-9,
COc1cc(/C=N/O)ccc1Oc1ccc([N+](=O)[O-])cc1[N+](=O)[O-],-16,-2,2,-10,1,/,/,
COC(=O)C1CN(C2CC2)CCS(=O)(=O)N1Cc1cn(Cc2ccc(C)cc2)nn1 (configuration not stated),/,/,-1,15,0,/,/,
COc1ccccc1NC(=S)NC(C)C(c1cccs1)N1CCOCC1 (configuration not stated),-1,0,-13,25*,-5,8,-11,
CCn1c2ccccc2c2cc(NC(=O)c3ccc(Br)o3)ccc21,1,0,3,21*,3,16,-2,
